This passage reports potentiation results from PubChem BioAssay AID485347 (National Center for Advancing Translational Sciences (NCATS), 2010).

The campaign covered roughly 340,000 compounds. About 1,200 (0.35%) were called active. What follows is part of a selection rich in actives, with near analogues and random picks from the rest. Unmarked numbers belong to inactive results.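 The calls were made as follows: active = potentiation over 3 SD above the plate norm (cut at about 30% in these data); inactive = the rest.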

Sequence of D(2) dopamine receptor (Homo sapiens) (P14416 whole entry, looked up): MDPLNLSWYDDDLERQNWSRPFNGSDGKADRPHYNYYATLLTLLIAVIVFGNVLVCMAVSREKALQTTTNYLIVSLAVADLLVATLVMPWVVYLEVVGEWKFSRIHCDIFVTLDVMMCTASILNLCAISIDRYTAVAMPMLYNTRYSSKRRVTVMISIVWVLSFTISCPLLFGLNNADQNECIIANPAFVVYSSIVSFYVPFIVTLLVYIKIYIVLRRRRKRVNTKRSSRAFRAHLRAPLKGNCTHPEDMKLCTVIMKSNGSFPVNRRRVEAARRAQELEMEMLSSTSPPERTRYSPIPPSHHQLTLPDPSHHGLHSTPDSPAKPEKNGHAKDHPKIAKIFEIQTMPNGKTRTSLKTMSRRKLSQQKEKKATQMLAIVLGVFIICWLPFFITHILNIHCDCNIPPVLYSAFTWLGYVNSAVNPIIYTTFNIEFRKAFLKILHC

The target of the test is D(2) dopamine receptor (Homo sapiens) (UniProt P14416). Kind of test: HTS Assay for Positive Allosteric Modulators of the Human D2 Dopamine Receptor: Primary Screen for Potentiators. Also: 0% is about no effect. The settings on record: HEK293 T-REx D2, calcium flux, EC20 dopamine potentiation; at 10 µM; hits give high values. The text has this:
NIH Chemical Genomics Center [NCGC] NIH Molecular Libraries Probe Centers Network [MLPCN] MLPCN Grant: NS064831-01 Assay Submitter (PI): David Sibley Dopamine receptors (DARs) are involved in the etiology and/or therapy of a number of neuropsychiatric and endocrine disorders. For instance, all receptor-based antiparkinsonian drugs work via stimulating the D2 DAR subtype whereas all FDA-approved antipsychotic agents are antagonists of this receptor. […] There are three different types of allosteric modulators that we are seeking, two of which will stimulate or augment receptor signaling, allosteric agonists and potentiators, while the third, allosteric antagonists, will attenuate receptor signaling. The present primary screening assay measures compound potentiation of an EC20 dopamine response by tracking calcium flux in a […], inducible Hek293 Trex D2 cell line.
Freshly passaged cells are plated in 1536 well black, clear bottom plates at a density of 4000 cells/well in 3 ul of complete media containing 1x tetracycline inducer. After an overnight incubation at 30 C in 5% CO2, cells are loaded with 2 ul of the no wash Calcium Assay Kit (ABD Bioquest) and incubated at room temperature for 30 to 90 minutes. A 10 cycle (1 second/cycle) baseline measurement is taken and then the FDSS online 1536 pintool delivers 23 nl of compound library (as well as dopamine controls) to the plate. The plate is measured for kinetically at 1 cycle/sec for 180 seconds and is considered to be the agonist portion of the assay (eg, compounds which activate a positive calcium response during this portion are flagged as potential agonists). Following the 180 second read, 1 ul of an EC20 of dopamine is delivered by an onboard pipette head. Measurements are taken kinetically for an additional 180 seconds.
A general note: Calcium assays in cells follow changes in intracellular calcium, usually with a dye or a luminescent sensor.
Consider `O=C(NCC(c1cccnc1)N1CCN(c2ccccc2)CC1)Oc1ccccc1` (stereo not given), for which the potentiation is 43.6% (active).

On to `COC(=O)C(c1ccccc1)N1CCCCCC1` (stereo not given), for which the potentiation was 5.6%.

With `COc1ccccc1N1CCN(C(CNC(=O)Oc2ccccc2)c2cccnc2)CC1` (stereo not given), the potentiation was -0.508%.

Turning to `Cc1cccc(Cn2cccc(C(=O)Nc3ccc4c(c3)OCCO4)c2=O)c1`, the potentiation is -8.38%.

As for `Cc1ccc(NC(=O)N(Cc2ccc3c(c2)OCO3)C2CCN(Cc3ccccc3)CC2)cc1F`, the potentiation was 2.88%.
